# According to article PMC7862700, “An all-to-all approach to the identification of sequence-specific readers for epigenetic DNA modifications on cytosine”:
# Key:
# Test in all cases: DAPPL (digital affinity profiling via proximity ligation, sequencing); 10 mM Tris-HCl pH 7.5, 50 mM NaCl, 1 mM DTT, 4% glycerol, room temperature, 30 min; GST-TFs on glutathione beads, 16-mer random dsDNA library, 0.1% formaldehyde crosslink after washing; high values mean tight binding
# FEV = molecular target: T1, FEV (Homo sapiens, UniProt Q99581 1-238); conditions: protein: recombinant; tags: N-terminal GST; dsDNA, one strand shown
# T1 sequence: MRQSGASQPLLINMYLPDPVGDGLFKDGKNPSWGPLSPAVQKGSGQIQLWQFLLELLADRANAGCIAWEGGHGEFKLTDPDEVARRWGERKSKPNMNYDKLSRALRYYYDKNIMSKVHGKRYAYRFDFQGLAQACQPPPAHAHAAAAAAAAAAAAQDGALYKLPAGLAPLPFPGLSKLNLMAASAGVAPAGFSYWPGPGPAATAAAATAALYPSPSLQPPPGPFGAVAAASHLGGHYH
# In short: (§1)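 The binding signal reported is, for every hexamer, its read frequency for a factor over its read frequency for the tag-only sample. Reads came from pools of yeast-expressed, GST-fused human transcription factors on glutathione beads, barcoded with DNA and mixed with that sample, which were incubated with 200 nmole of a random double-stranded 16-mer DNA library in Tris/NaCl/DTT/glycerol buffer at room temperature for 30 min. After washing, the pools were crosslinked with 0.1% formaldehyde, proximity-ligated with BsaI/T4 ligase for 1 h at 37 °C, PCR-amplified and sequenced on an Illumina NextSeq500.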
# ETV5 = ETV5 (Homo sapiens, UniProt P41161 1-510); conditions: protein: recombinant; tags: N-terminal GST; dsDNA, one strand shown
# In short: as §1
# HSF1 = HSF1 (Homo sapiens, UniProt Q00613 1-529); conditions: protein: recombinant; tags: N-terminal GST; chain copies: 3; dsDNA, one strand shown
# In short: as §1
# SPIC = molecular target: T2, SPIC (Homo sapiens, UniProt Q8N5J4 1-248); conditions: protein: recombinant; tags: N-terminal GST; dsDNA, one strand shown
# T2 sequence: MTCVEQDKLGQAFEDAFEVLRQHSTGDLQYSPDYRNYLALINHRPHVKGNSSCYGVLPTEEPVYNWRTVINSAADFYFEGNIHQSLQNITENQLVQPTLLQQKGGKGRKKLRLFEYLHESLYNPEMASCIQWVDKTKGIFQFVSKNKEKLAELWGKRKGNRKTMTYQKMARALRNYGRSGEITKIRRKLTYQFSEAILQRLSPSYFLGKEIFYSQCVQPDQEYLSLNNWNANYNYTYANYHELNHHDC
# In short: as §1
# ELF4 = ELF4 (Homo sapiens, UniProt Q99607 1-663); conditions: protein: recombinant; tags: N-terminal GST; dsDNA, one strand shown
# In short: as §1
# ELK4 = molecular target: T3, ELK4 (Homo sapiens, UniProt P28324-2 1-405); conditions: protein: recombinant; tags: N-terminal GST; dsDNA, one strand shown
# T3 sequence: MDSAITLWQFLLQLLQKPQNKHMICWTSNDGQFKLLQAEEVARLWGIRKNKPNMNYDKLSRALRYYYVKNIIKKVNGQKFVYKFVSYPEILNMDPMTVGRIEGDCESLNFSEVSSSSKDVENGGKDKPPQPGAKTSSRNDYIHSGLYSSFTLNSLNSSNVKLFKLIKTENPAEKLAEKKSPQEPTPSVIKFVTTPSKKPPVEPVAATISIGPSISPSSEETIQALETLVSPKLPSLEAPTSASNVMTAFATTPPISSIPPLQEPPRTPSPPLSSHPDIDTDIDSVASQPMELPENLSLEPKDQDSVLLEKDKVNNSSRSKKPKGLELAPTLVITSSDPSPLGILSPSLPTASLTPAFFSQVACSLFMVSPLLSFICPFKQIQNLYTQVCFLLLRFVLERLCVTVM
# In short: as §1
# ETV2 = molecular target: T4, ETV2 (Homo sapiens, UniProt O00321 1-342); conditions: protein: recombinant; tags: N-terminal GST; dsDNA, one strand shown
# T4 sequence: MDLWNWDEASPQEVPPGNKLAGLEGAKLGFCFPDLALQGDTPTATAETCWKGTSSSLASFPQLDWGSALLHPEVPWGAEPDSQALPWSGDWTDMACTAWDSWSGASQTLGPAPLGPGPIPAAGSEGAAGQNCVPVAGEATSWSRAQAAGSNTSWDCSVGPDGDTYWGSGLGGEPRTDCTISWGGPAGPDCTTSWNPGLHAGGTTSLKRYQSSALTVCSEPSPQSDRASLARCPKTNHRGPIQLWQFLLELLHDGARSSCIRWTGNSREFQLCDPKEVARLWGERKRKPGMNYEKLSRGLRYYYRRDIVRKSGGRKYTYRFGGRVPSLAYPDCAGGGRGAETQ
# In short: as §1
# ELF3 = molecular target: T5, ELF3 (Homo sapiens, UniProt P78545 1-371); conditions: protein: recombinant; tags: N-terminal GST; dsDNA, one strand shown
# T5 sequence: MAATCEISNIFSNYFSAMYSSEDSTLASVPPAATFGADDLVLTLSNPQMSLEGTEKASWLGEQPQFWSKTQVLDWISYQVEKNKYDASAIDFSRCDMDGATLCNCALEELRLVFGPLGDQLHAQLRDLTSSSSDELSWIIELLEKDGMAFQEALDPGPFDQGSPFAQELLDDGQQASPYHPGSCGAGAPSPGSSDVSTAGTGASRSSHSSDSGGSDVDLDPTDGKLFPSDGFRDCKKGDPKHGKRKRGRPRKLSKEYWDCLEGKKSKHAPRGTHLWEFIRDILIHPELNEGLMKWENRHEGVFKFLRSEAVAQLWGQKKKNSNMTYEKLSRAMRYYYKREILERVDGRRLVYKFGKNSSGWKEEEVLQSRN
# In short: as §1
# ETV1 = ETV1 (Homo sapiens, UniProt P50549 1-477); conditions: protein: recombinant; tags: N-terminal GST; dsDNA, one strand shown
# In short: as §1
# ERF = molecular target: T6, ERF (Homo sapiens, UniProt P50548 1-548); conditions: protein: recombinant; tags: N-terminal GST; dsDNA, one strand shown
# T6 sequence: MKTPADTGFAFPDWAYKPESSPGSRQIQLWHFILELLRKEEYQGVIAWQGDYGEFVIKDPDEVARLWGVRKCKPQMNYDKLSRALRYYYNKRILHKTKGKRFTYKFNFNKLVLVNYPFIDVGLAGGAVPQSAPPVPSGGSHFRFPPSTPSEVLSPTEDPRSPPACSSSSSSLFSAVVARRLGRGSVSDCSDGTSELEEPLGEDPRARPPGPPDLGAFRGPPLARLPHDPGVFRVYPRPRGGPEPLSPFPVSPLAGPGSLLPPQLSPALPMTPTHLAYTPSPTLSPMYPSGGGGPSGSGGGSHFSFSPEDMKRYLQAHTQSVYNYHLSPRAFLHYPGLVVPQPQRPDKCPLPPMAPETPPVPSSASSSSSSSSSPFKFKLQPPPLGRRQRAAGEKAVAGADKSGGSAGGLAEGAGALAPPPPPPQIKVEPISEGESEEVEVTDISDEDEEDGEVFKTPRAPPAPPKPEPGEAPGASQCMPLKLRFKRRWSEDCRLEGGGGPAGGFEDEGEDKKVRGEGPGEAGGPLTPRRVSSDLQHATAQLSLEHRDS
# In short: as §1
# ETV3L = molecular target: T7, ETV3L (Homo sapiens, UniProt Q6ZN32 1-361); conditions: protein: recombinant; tags: N-terminal GST; dsDNA, one strand shown
# T7 sequence: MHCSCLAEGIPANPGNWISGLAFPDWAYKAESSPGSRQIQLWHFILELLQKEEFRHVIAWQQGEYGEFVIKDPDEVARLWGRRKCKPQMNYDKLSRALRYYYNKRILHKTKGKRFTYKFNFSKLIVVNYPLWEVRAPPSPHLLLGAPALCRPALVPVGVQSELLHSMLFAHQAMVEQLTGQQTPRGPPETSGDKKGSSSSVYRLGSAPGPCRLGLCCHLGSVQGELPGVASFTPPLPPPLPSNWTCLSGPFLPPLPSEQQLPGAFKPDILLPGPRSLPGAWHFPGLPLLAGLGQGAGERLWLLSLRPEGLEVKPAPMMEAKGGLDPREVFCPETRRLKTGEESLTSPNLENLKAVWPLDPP
# In short: as §1
# ETS2 = molecular target: T8, ETS2 (Homo sapiens, UniProt P15036 1-469); conditions: protein: recombinant; tags: N-terminal GST; dsDNA, one strand shown
# T8 sequence: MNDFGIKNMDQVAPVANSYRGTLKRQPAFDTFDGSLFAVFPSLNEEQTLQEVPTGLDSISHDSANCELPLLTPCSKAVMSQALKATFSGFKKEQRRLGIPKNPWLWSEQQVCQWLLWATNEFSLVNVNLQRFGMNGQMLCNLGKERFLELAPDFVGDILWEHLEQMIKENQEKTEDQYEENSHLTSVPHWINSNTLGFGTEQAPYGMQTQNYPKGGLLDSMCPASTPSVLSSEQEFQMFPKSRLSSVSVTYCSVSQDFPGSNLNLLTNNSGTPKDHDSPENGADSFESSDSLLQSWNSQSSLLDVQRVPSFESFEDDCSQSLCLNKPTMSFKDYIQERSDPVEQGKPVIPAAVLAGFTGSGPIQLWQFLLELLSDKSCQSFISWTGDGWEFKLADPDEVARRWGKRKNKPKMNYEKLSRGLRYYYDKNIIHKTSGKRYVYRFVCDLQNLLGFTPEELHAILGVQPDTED
# In short: as §1
# SPDEF = molecular target: T9, SPDEF (Homo sapiens, UniProt O95238 1-335); conditions: protein: recombinant; tags: N-terminal GST; dsDNA, one strand shown
# T9 sequence: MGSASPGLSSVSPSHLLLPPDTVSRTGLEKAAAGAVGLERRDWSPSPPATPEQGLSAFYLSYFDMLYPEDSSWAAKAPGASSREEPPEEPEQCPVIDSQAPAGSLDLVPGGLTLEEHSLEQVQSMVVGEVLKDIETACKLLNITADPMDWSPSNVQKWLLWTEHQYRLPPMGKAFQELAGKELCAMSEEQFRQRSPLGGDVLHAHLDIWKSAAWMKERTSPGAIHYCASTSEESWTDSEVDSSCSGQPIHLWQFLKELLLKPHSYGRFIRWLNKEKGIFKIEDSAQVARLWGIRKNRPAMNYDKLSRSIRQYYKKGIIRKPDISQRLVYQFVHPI
# In short: as §1
# ETV7 = molecular target: T10, ETV7 (Homo sapiens, UniProt Q9Y603 1-341); conditions: protein: recombinant; tags: N-terminal GST; dsDNA, one strand shown
# T10 sequence: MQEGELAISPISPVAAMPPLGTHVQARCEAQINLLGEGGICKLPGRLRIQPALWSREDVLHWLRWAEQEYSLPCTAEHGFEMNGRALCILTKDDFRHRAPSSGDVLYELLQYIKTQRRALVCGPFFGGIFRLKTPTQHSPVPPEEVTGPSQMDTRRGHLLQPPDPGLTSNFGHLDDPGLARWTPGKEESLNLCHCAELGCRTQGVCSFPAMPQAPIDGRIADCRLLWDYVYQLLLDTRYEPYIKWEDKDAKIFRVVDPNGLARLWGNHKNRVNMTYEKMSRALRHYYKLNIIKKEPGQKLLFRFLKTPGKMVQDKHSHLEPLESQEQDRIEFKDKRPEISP
# In short: as §1
# ELF5 = molecular target: T11, ELF5 (Homo sapiens, UniProt Q9UKW6-2 1-255); conditions: protein: recombinant; tags: N-terminal GST; dsDNA, one strand shown
# T11 sequence: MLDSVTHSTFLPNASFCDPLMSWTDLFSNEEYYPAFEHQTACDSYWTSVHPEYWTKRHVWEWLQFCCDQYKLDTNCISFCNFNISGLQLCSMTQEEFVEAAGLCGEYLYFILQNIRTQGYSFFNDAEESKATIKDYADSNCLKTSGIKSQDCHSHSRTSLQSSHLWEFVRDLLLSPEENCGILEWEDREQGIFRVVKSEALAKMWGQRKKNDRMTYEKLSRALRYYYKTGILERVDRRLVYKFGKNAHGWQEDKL
# In short: as §1
# ETV3 = molecular target: T12, ETV3 (Homo sapiens, UniProt P41162-2 1-143); conditions: protein: recombinant; tags: N-terminal GST; dsDNA, one strand shown
# T12 sequence: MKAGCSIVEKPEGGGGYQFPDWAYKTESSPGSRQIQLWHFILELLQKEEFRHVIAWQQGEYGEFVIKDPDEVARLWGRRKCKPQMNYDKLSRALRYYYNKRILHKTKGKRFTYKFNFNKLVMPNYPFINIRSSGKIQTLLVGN
# In short: as §1
# ETV6 = ETV6 (Homo sapiens, UniProt P41212 1-452); conditions: protein: recombinant; tags: N-terminal GST; dsDNA, one strand shown
# In short: as §1
# Chain of ETV1 (P50549 whole entry): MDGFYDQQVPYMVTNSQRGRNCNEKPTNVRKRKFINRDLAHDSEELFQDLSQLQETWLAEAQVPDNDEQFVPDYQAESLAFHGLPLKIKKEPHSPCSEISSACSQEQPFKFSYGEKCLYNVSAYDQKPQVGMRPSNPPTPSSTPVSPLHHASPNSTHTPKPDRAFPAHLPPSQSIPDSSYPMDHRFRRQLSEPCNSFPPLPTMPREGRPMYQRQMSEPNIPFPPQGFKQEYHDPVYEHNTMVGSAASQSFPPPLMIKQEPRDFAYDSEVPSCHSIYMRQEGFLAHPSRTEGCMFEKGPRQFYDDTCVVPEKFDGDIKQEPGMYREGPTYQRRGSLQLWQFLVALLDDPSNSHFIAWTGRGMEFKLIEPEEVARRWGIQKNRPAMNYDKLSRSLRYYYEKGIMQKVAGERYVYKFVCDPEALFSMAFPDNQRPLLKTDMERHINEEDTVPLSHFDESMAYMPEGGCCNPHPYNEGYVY
# Chain of ETV6 (P41212 whole entry): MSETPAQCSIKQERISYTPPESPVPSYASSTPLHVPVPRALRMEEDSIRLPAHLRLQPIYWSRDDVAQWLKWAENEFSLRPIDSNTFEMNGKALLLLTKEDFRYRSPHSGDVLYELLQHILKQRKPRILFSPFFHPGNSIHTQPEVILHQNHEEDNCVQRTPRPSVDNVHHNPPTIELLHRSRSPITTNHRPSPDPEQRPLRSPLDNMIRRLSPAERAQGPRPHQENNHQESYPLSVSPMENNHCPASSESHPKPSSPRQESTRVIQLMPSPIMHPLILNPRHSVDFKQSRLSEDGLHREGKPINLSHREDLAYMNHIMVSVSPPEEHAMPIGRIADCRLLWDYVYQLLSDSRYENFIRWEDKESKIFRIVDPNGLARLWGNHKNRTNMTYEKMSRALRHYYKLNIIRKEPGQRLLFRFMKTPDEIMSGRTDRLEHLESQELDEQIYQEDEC
# Chain of HSF1 (Q00613 whole entry): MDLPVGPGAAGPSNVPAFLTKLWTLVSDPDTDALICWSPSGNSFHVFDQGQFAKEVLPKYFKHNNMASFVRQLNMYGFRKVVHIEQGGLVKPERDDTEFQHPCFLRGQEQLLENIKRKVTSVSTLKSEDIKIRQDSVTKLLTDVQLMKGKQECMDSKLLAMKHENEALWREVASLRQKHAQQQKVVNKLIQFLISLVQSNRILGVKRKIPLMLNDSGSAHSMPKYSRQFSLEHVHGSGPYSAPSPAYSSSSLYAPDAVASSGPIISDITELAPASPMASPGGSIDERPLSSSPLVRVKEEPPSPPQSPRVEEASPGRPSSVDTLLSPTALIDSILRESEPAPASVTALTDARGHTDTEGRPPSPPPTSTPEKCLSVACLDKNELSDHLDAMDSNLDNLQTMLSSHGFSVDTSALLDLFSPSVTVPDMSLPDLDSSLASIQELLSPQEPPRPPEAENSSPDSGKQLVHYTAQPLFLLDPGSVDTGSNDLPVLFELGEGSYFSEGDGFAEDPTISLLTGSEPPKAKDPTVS
# Chain of ETV5 (P41161 whole entry): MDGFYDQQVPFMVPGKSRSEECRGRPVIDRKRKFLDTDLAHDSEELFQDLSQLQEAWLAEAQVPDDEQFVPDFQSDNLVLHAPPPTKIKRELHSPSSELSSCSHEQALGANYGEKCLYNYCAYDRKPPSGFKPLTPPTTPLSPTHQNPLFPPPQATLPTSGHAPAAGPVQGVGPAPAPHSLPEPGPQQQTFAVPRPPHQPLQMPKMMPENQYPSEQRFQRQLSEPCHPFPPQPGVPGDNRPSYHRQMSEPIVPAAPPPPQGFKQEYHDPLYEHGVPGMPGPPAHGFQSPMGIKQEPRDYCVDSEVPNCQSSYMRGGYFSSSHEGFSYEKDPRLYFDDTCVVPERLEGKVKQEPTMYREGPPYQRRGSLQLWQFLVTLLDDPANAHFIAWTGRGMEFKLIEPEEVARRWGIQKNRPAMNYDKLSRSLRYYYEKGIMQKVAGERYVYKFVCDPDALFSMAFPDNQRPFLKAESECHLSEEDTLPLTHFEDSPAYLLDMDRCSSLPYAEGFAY
# Chain of ELF4 (Q99607 whole entry): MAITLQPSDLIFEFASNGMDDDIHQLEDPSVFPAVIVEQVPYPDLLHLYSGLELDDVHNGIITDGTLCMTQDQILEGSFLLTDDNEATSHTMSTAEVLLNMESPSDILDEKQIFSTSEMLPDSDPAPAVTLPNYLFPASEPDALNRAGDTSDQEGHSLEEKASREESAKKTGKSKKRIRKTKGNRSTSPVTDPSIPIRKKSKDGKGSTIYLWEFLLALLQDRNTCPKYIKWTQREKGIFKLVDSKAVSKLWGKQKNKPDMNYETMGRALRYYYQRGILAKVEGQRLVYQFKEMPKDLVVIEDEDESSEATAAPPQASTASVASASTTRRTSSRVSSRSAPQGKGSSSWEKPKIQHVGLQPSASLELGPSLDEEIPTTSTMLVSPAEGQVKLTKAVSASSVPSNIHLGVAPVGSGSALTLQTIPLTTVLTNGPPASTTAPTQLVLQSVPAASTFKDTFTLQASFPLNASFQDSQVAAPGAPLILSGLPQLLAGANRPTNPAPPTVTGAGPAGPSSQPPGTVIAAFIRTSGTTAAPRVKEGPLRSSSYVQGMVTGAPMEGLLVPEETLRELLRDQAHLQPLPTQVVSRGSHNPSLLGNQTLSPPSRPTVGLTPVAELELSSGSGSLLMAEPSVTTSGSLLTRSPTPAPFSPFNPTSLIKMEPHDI
sequence,measurement,setting,value
GTTCAC,binding signal,FEV,"1.3 fold enrichment (6-mer frequency, TF over GST control)"
same,binding signal,ETV5,"1.2 fold enrichment (6-mer frequency, TF over GST control)"
same,binding signal,HSF1,"1.06 fold enrichment (6-mer frequency, TF over GST control)"
same,binding signal,SPIC,"1.09 fold enrichment (6-mer frequency, TF over GST control)"
same,binding signal,ELF4,"1.25 fold enrichment (6-mer frequency, TF over GST control)"
same,binding signal,ELK4,"1.29 fold enrichment (6-mer frequency, TF over GST control)"
same,binding signal,ETV2,"1.22 fold enrichment (6-mer frequency, TF over GST control)"
same,binding signal,ELF3,"1.12 fold enrichment (6-mer frequency, TF over GST control)"
same,binding signal,ETV1,"1.19 fold enrichment (6-mer frequency, TF over GST control)"
same,binding signal,ERF,"1.29 fold enrichment (6-mer frequency, TF over GST control)"
same,binding signal,ETV3L,"1.25 fold enrichment (6-mer frequency, TF over GST control)"
same,binding signal,ETS2,"1.28 fold enrichment (6-mer frequency, TF over GST control)"
same,binding signal,SPDEF,"1.23 fold enrichment (6-mer frequency, TF over GST control)"
same,binding signal,ETV7,"1.29 fold enrichment (6-mer frequency, TF over GST control)"
same,binding signal,ELF5,"1.13 fold enrichment (6-mer frequency, TF over GST control)"
same,binding signal,ETV3,"1.19 fold enrichment (6-mer frequency, TF over GST control)"
same,binding signal,ETV6,"1.2 fold enrichment (6-mer frequency, TF over GST control)"
